Consider 55 compounds from PubChem BioAssay AID624405 (Broad Institute, 2012).

The campaign covered roughly 1,900 compounds. About 250 (13%) were called active. About 4% were inconclusive and are not listed.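 Rule for the calls: active = fitted curve reaches 40% rescue activity at or below the top valid dose, in every test run; inconclusive = test runs disagree, some active and some inactive; inactive = every run misses the threshold or moves the wrong way.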 The list is a sample of the results. Entries with a potency or affinity are not part of this list.

This assay can be described thus: rescue of simvastatin-induced ATP loss – cell-based, C2C12 myotubes, ATP luminescence, cherry pick, dose response (AID 624405).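 Note: myotubes are challenged with simvastatin at 10 µM to lower ATP.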 The settings on record: 48 h, scaled: DMSO wells 0, geranylgeraniol wells 100; series mostly up to 19.5 µM.
As for `O=C(Nc1cccc(NC(=O)c2ccccc2F)c1)c1ccccc1`, the result was inactive.

Regarding `Cc1cccc(NC(=O)c2ccccc2C(=O)O)c1`, the compound was classed as inactive.

Take `C[C@H](CO)N1C[C@H](C)[C@@H](CN(C)C(=O)Nc2ccc(F)cc2)OCCCC[C@H](C)Oc2ccc(NC(=O)Cc3ccccc3)cc2C1=O`: the compound was called inactive.

Take `Cc1cccc(OCC(=O)Nc2cc(C)on2)c1`: the compound was called inactive.

For the compound `Cc1ccc2nc(-c3ccccc3Cl)cc(C(=O)Nc3cc(C)on3)c2c1`, the compound was called inactive.

As to `Cc1cc(C)cc(NC(=O)c2ccc(CSc3nnc(C)s3)cc2)c1`, the outcome was inactive.

Consider `Cc1cccc(-c2noc(Cc3ccc(Cl)cc3)n2)c1`, for which the compound was classed as inactive.

As for `COc1ccc(NC(=O)Nc2ccc3c(c2)C(=O)N([C@@H](C)CO)C[C@@H](C)[C@@H](CN(C)Cc2ccc(C(F)(F)F)cc2)OCCCC[C@H](C)O3)cc1`, the compound was called inactive.

As for `CCOc1ccc(-c2nc(CSCC(=O)NCCN3CCOCC3)c(C)o2)cc1`, the compound was classed as inactive.

In the case of `COc1ccc(NC(=O)Nc2cccc3c2O[C@@H](CN(C)C(=O)Nc2cccc4ccccc24)[C@H](C)CN([C@H](C)CO)C3=O)cc1`, the result was inactive.

Regarding `Cc1cc(=O)[nH]c(Nc2c(C)n(C)n(-c3ccccc3)c2=O)n1`, the compound was classed as inactive.

As to `Cn1ccnc1SCC(=O)Nc1ccccc1`, the compound was called inactive.

With `O=C(Cc1cccs1)Nc1nnc(Cc2ccccc2)s1`, the result was inactive.

In the case of `CCOC(=O)c1cnn(-c2ccccc2)c1-n1cccc1`, the compound was called inactive.

For the compound `CC(=O)O[C@@H]1[C@H]2[C@@H](C[C@@H](C)[C@@H]3C=CC(=O)[C@@]13C)OC(=O)[C@@H]2C`, the outcome was inactive.

`COc1ccc(S(=O)(=O)NC(CC(=O)NCc2ccc3c(c2)OCO3)c2ccco2)cc1` (stereo not given): the call was inactive.

For the compound `COc1ccc(S(=O)(=O)NCCC(=O)NCc2ccccc2)cc1`, the compound was classed as inactive.

For the compound `O=C(Nc1ncn[nH]1)c1c(Cl)ccc(Cl)c1Cl`, the compound was classed as inactive.

Regarding `CCCS(=O)(=O)N1CCCC(C(=O)NCCN2CCC(Cc3ccccc3)CC2)C1` (stereo not given), the compound was called inactive.

For the compound `CCOC(=O)CC(=O)CSc1ncc(C(=O)OCC)c(N)n1`, the compound was classed as inactive.

Turning to `CC(=O)N(C)c1ccc(NC(=O)Cc2cccc3ccccc23)cc1`, the call was inactive.

Turning to `C[C@H]1CN([C@@H](C)CO)C(=O)c2cccc(NS(=O)(=O)c3ccc(Cl)cc3)c2O[C@H]1CN(C)Cc1ccc(-c2ccccc2)cc1`, the compound was classed as inactive.

On to `COc1ccc(OCC(O)CN2C(=O)NC(C)(C)C2=O)cc1` (stereo not given), for which the compound was classed as inactive.

Regarding `CN(C)CCCNc1ncnc2c1cnn2Cc1ccccc1Cl`, the call was inactive.

Regarding `CNC(=O)Cn1ncc2c(C)n(Cc3ccc(C)cc3)c(C)c2c1=O`, the compound was called inactive.

For `Cc1ccc(CC(=O)c2ccc(Cl)cc2)cc1`, the outcome was inactive.

Take `COC(=O)c1cccc(OCC(O)Cn2ccnc2)c1` (stereo not given): the outcome was inactive.

As for `C[C@H]1CN([C@@H](C)CO)C(=O)Cc2cc(NS(=O)(=O)c3ccc(F)cc3)ccc2O[C@@H]1CN(C)Cc1ccc2c(c1)OCO2`, the result was inactive.

Turning to `C[C@H]1CN([C@@H](C)CO)C(=O)c2cccc(NC(=O)Nc3ccc4c(c3)OCO4)c2O[C@H]1CN(C)S(=O)(=O)c1ccc(Cl)cc1`, the call was inactive.

In the case of `C[C@@H]1CCCCO[C@@H](CN(C)CC2CCCCC2)[C@@H](C)CN([C@H](C)CO)C(=O)c2cc(NS(=O)(=O)c3ccc(F)cc3)ccc2O1`, the result was inactive.

`Cc1ccc(C(=O)NNC(=O)C2CCN(Cc3ccc(Cl)c(Cl)c3)CC2)cc1`: the call was inactive.

As for `C[C@@H]1CN([C@H](C)CO)C(=O)Cc2cc(NS(=O)(=O)c3ccc(Cl)cc3)ccc2O[C@H]1CN(C)Cc1ccc2c(c1)OCO2`, the result was inactive.

Turning to `C[C@@H]1CN([C@H](C)CO)C(=O)Cc2cc(NS(=O)(=O)c3ccc(Cl)cc3)ccc2O[C@@H]1CN(C)Cc1ccc(C(F)(F)F)cc1`, the compound was called inactive.

On to `C[C@@H]1CN([C@H](C)CO)C(=O)Cc2cc(NS(=O)(=O)c3ccc(F)cc3)ccc2O[C@H]1CN(C)CC1CCCCC1`, for which the call was inactive.

In the case of `C[C@H](CO)N1C[C@H](C)[C@@H](CN(C)CC2CCCCC2)Oc2ccc(NS(=O)(=O)c3ccc(Cl)cc3)cc2CC1=O`, the result was inactive.

In the case of `COc1ccc(CN(C)C[C@H]2Oc3ccc(NS(=O)(=O)c4ccc(F)cc4)cc3CC(=O)N([C@H](C)CO)C[C@H]2C)cc1`, the compound was classed as inactive.

With `COc1ccc(S(=O)(=O)Nc2ccc3c(c2)CC(=O)N([C@@H](C)CO)C[C@H](C)[C@@H](CN(C)Cc2ccccc2)O3)cc1`, the compound was called inactive.

Take `COc1ccc(S(=O)(=O)Nc2ccc3c(c2)C(=O)N([C@H](C)CO)C[C@@H](C)[C@H](CN(C)S(=O)(=O)c2ccc(F)cc2)OCCCC[C@@H](C)O3)cc1`: the compound was classed as inactive.

On to `CCn1c(CSc2nc3ccccc3[nH]2)n[nH]c1=S`, for which the compound was classed as inactive.

For `COc1ccc(S(=O)(=O)Nc2ccc3c(c2)CC(=O)N([C@@H](C)CO)C[C@@H](C)[C@H](CN(C)Cc2ccc(Oc4ccccc4)cc2)O3)cc1`, the result was inactive.

`COc1cc(C)c(C(C)C)cc1S(=O)(=O)NCCCn1ccnc1`: the result was inactive.

Regarding `COC(=O)c1sc(S(=O)(=O)Nc2ccc3cn[nH]c3c2)c(C(=O)OC)c1C`, the call was inactive.

`C[C@H](CO)N1C[C@H](C)[C@H](CN(C)S(=O)(=O)c2ccccc2)OCCCC[C@H](C)Oc2ccc(NS(C)(=O)=O)cc2C1=O`: the compound was classed as inactive.

As to `COc1ccc(-n2c(SCC(=O)N3CCCCC3)nc(O)cc2=O)cc1`, the compound was classed as inactive.

Regarding `CCOC(=O)N1CCN(C(=O)C2CC(c3ccccc3OC)=NO2)CC1` (stereo not given), the outcome was inactive.

Turning to `COc1cc2oc3ccccc3c2cc1N(CC(=O)N1CCCCC1)S(=O)(=O)c1ccc(C)cc1`, the compound was classed as inactive.

`Cn1ncc(Cl)c1C(=O)Nc1cccnc1`: the outcome was inactive.

As for `O=C(O)C1CCCCC1C(=O)Nc1ccccn1` (stereo not given), the call was inactive.

For the compound `CCCCCCC(=O)N1CCN(c2cc3c(cc2F)c(=O)c(C(=O)O)cn3CC)CC1`, the compound was called inactive.

For `CC1CCN(C(=O)c2cc(F)c(F)cc2Cl)CC1`, the compound was called inactive.

For `CCOc1ccccc1Nc1nc(N)nc(Cl)c1CC`, the compound was classed as inactive.

Turning to `O=C(NCc1cccnc1)C1CC(=O)N(CCc2ccccc2)C1` (stereo not given), the result was inactive.

As to `CCOC(=O)N1CCN(c2c(N3CCN(c4cc(C)ccc4C)CC3)c(=O)c2=O)CC1`, the outcome was inactive.

`C[C@H]1CN([C@@H](C)CO)C(=O)c2cccc(NS(=O)(=O)c3cccs3)c2O[C@@H]1CN(C)Cc1ccc(Oc2ccccc2)cc1`: the compound was called inactive.

For `C[C@H](CO)N1C[C@H](C)[C@@H](CN(C)Cc2ccc3c(c2)OCO3)Oc2ccc(NS(=O)(=O)c3ccc(F)cc3)cc2CC1=O`, the call was inactive.
